Compound activity as filed in PubChem BioAssay.
An excerpt weighted towards active compounds, which were near 4% of everything screened.
tim23-1 inh: growth inhibitors of tim23-1 mutant yeast. S. cerevisiae tim23-1 growth, BacTiter-Glo luminescence, 24 h. 330,000 compounds, 1.3% hits. inhibition, % at 20 µM;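 active = growth inhibition of the mutant yeast at or above 50%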;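 note: temperature-sensitive mutant grown at 25 °C; plate controls were DMSO-treated mutant yeast for no effect and medium wells lacking yeast for full effect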
NALP3 yeast inh: blocks the NALP3 inflammasome reconstituted in yeast | Yeast reconstituted NLRP3/ASC/caspase-1, beta-gal luminescence, 24 h | inhibition, % at 10 µM | 330,000 compounds, 0.39% hits;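 active = inhibition of 50% or more; inactive = inhibition below 50%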;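 note: plate controls were induced DMSO wells for no effect and uninduced yeast grown without galactose for full effect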
TIM10 inh: TIM10 yeast growth inhibition; inhibition, % at 10 µM; S. cerevisiae TIM10 strain growth, BacTiter-Glo luminescence, 24 h; AID 463195; 330,000 compounds, 1.4% hits;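 active = inhibition of 40% or more at the single tested concentration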;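 note: wild-type TIM10 isogenic control strain grown at permissive 25 °C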
tim10-1 inh: inhibits growth of tim10-1 mutant yeast. S. cerevisiae tim10-1 ts strain growth, BacTiter-Glo, 24 h. inhibition, % at 20 µM. 330,000 compounds, 2.2% hits. AID 463190;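 active = inhibition of at least 40%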;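 note: mutant grown at 25 °C; 0% = DMSO wells with yeast and 100% = wells holding no yeast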
NALP1 yeast inh: blocks the NALP1 inflammasome reconstituted in yeast; S. cerevisiae NALP1/ASC/caspase-1 growth, X-gal OD620, 72 h; AID 2071; inhibition, % at 10 µM; 280,000 compounds, 0.61% hits; in the data active = inhibition mostly above about 24%, no sharp cut-off; inactive = mostly below about 32%
tim23-1 conf: confirmation of tim23-1 mutant yeast growth inhibitors; shares compounds with tim23-1 inh; S. cerevisiae tim23-1 growth, BacTiter-Glo luminescence, 24 h; inhibition, % at 20 µM; 4,400 compounds, 83% hits; AID 463218;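 active = inhibition above about 39% in either of two replicate wells at 20 µM, limit read from the data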;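 note: temperature-sensitive tim23-1 mutant grown at 25 °C; 0% = DMSO wells with yeast and 100% = medium wells without yeast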
* hit, by the source's call; · = not tested or not shown.

SMILES	tim23-1 inh	NALP3 yeast inh	TIM10 inh	tim10-1 inh	NALP1 yeast inh	tim23-1 conf
CN(C)S(=O)(=O)c1ccc(C(=O)OCn2nnc3ccccc3c2=O)cc1	54*	9	-11	5	22	32
CCN(CC)C(=O)Oc1ccc2c(=O)c(-c3ccc(OC)cc3)coc2c1	31	8	27	26	-1	·
CC[C@@H]1C(c2ccc(F)cc2)=NN(c2ccc(Br)cc2)[C@H]1C(=O)N1CCOC1=O	58*	·	20	27	·	44*
CSc1nc2ccc(S(=O)(=O)N3CCOCC3)cc2s1	4	48	3	1	12	·
Cc1ccc(-n2nnnc2SCC(=O)NC2CC2)cc1C	9	17	14	19	17	·
CCCCn1c(C23CC4CC(CC(C4)C2)C3)n[nH]c1=S	53*	48	36	33	-2	50*
Cc1onc(-c2ccccc2)c1C(=O)N(Cc1ccco1)Cc1cccs1	·	·	·	·	18	·
COc1ccc(S(=O)(=O)N(C)C[C@H]2Oc3c(NS(=O)(=O)c4ccc(F)cc4)cccc3C(=O)N([C@H](C)CO)C[C@@H]2C)cc1	8	11	5	6	·	·
O=c1oc(-c2cccs2)nc2ccc(Br)cc12	67*	13	20	38	1	38
COc1ccc(OC)c(-c2csc(NC(=O)Cc3ccc(F)cc3)n2)c1	55*	28	17	25	14	43*
O=C(Nc1ccc2nc(-c3ccc(Br)o3)[nH]c2c1)c1ccco1	57*	11	38	7	-3	66*
c1ccc2c(-c3ccc(OCCN4CCCCC4)cc3)c(-c3ccsc3)sc2c1	63*	32	29	-6	·	65*
CC(C)COc1ccc(-c2nn(-c3ccccc3)cc2CO)cc1	41	28	16	20	4	·
COc1ccccc1-c1sc2ccccc2c1-c1ccc(OCCN2CCCCC2)cc1	52*	·	-112	13	·	37
CC(C)(C)C(=O)C(Cl)C(=O)Nc1ccccc1 (centres undefined)	70*	-27	-58	36	·	-11
COCCn1c(N)c(Sc2ccccc2[N+](=O)[O-])c(=O)[nH]c1=O	13	17	1	-4	·	·
CC(=O)c1ccc(N2CCN(C(=O)c3ccc(Br)cc3)CC2)c(F)c1	57*	39	2	33	-25	34
CN(C)/C=C1/Sc2ccccc2C1=O	12	-2	-1	7	-4	·
O=C(N/N=C/CCc1ccccc1)c1ccccc1	55*	3	6	-3	8	6
Cc1ccc2cc(C=O)c(Cl)nc2c1	50*	23	31	13	-12	48*
COc1ccc(N2CCOCC2)c(NC(=O)c2ccc(Br)o2)c1	52*	34	-6	30	7	39*
C=CCNC(=S)N/N=C(\C)c1ccccn1	61*	21	-16	9	78*	51*
O/N=C/c1cccc[n+]1CCCCCC[n+]1ccccc1/C=N/O	0	7	-4	-2	9	·
O=C(NN1C(=O)/C(=C/c2ccc(O)cc2)SC1=S)c1ccccc1O	14	27	-1	8	-10	·
CCc1nc(SCc2ccccn2)c2c(=O)n(C)c(=O)n(C)c2n1	55*	15	-9	22	-8	50*
SMILES	tim23-1 inh	NALP3 yeast inh	TIM10 inh	tim10-1 inh	NALP1 yeast inh	tim23-1 conf
O=c1[nH]c(CCl)nc2cc(-c3ccc(F)cc3)sc12	59*	-3	36	21	8	58*
O=C(CCN1CCCCC1)c1ccccc1	21	0	5	10	25	·
COc1ccc(NC(=O)c2sc3nc(N4CCCC4)c4c(c3c2N)CC(C)(C)OC4)c(OC)c1	9	13	-1	26	4	·
CCN(CCCNC(=O)CNC(=O)c1nn(-c2ccc(OC)cc2OC)c(=O)c2ccccc12)c1cccc(C)c1	1	19	-9	5	11	·
Cc1cccc(NC2=C/C(=N/S(=O)(=O)c3cccs3)c3ccccc3C2=O)c1	·	·	·	·	20	·
N#C/C(=C\c1ccc(Sc2nc3ccccc3[nH]2)o1)c1ccccc1	51*	6	35	33	10	41*
CCCc1ccc(OCc2ccc(C(=O)N3CCSCC3)o2)cc1	5	14	-7	13	3	·
Clc1cccc(-c2cc3nc4c(c(NCc5ccco5)n3n2)CCCC4)c1	52*	41	33	19	6	59*
COc1ccc(-c2ccc(C(c3c(C)[nH][nH]c3=O)c3c(C)[nH][nH]c3=O)o2)c([N+](=O)[O-])c1	31	7	10	12	0	·
O=c1cc(CO)oc(CN2CCN(CCO)CC2)c1O	95*	7	2	1	-2	19
O=C(CCC(=O)NNC(=O)Nc1cccc(Cl)c1)NCc1ccccc1	3	0	-15	6	-20	·
CC(=O)c1ccc(N2CCN(C(=S)Nc3cccc(Cl)c3)CC2)cc1	96*	3	1	9	31	11
CCOC(=O)N1CCN(C(=O)c2cc(-c3ccc(F)cc3)[nH]c2C)CC1	11	-5	15	18	12	·
Cn1nnnc1Sc1ncnc2scc(-c3cccc(C(F)(F)F)c3)c12	53*	24	12	18	·	46*
Cc1nc(Nc2ccc3c(c2)OCCO3)c2c(C)c(C)sc2n1	55*	25	24	10	-18	49*
CCS(=O)(=O)NCC(c1cccnc1)N1CCN(c2ccccc2F)CC1 (centres undefined)	-8	-12	-10	-3	14	·
CCCOc1ccc(C(=O)NCC2OCCc3ccccc32)cc1OC (centres undefined)	16	26	2	17	6	·
O=C(Cn1c(-c2ccccc2)noc1=O)Nc1ccc(N2CCCCCC2)cc1	51*	6	29	39	36*	42*
CCC(C(=O)NC1CC(C)(C)NC(C)(C)C1)c1ccccc1 (centres undefined)	10	17	-3	9	5	·
Cc1nnc2n(Cc3ccccc3)c(=O)c3c4c(sc3n12)COC(C(C)C)C4 (centres undefined)	55*	7	-1	26	3	38
Cc1ccccc1S(=O)(=O)Cc1ccc(C(=O)N(C)C2CCCCC2)o1	21	-1	2	13	-2	·
Cc1cc(Br)ccc1OCC(=O)NNC(=O)C(=O)Nc1ccccc1	-7	-3	-14	-13	23	·
CCOC(=O)CNC(=O)c1sc2ncnc(N3CCc4ccccc4C3)c2c1C	51*	-3	27	35	32	36
CCC(C)(C)c1ccc(OCCCC[n+]2cccc(C)c2C)c(C(C)(C)CC)c1	59*	37	34	-8	29	36*
CC(C)Nc1nc2n(c(=O)n1)CCN2C(C)C	2	4	-18	10	19	·
O=C(Nc1ccc(-c2nc3ncccc3o2)cc1)c1ccc([N+](=O)[O-])o1	65*	-12	36	27	9	83*
COc1cccc(C2=NN(C(=O)c3ccco3)C(c3ccco3)C2)c1 (centres undefined)	52*	7	11	33	8	41*
